# Compound activity from PubChem.
# Anthrax LF prot – inhibitors of Bacillus anthracis lethal factor protease | multiplex microsphere protease cleavage assay, LF | P15917 | 360,000 tested, 0.12% active | inhibition, % at 10 µM
# VHR inh abs – DUSP3 (human) phosphatase inhibition; inhibition, % at 13.3 µM; AID 1654; 290,000 tested, 0.52% active; recombinant VHR phosphatase, pNPP absorbance; in the data active = inhibition above about 50%
# Target sequence (P51452 whole entry, looked up): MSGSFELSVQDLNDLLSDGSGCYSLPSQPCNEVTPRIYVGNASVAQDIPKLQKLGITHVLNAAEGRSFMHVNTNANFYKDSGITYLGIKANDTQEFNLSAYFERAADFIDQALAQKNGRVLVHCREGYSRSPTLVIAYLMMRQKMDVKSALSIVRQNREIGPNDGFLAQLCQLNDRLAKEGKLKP
# BoNT-F LC inh – BoNT F light chain protease inhibition | Multiplex microsphere protease cleavage assay, flow cytometry | inhibition, % at 10 µM | 360,000 tested, 0.22% active | AID 588497; in the data active = inhibition above about 35%, passing the limit was not always enough; inconclusive = no clear call, values can overlap the other calls
# Autofluor counter – compound fluorescence in toxin protease inhibitor counterscreen | compound autofluorescence counterscreen, microsphere flow cytometry; stronger effect = higher value | fluorescence intensity (no concentration beside the values) | AID 624483 | 360,000 tested, 3.1% active; in the data active = fluorescence intensity above about 16000; inconclusive = no clear call, values can overlap the other calls
# BoNT A protease – blocks Botulinum neurotoxin A light chain protease | multiplex microsphere protease substrate cleavage, flow cytometry | inhibition, % at 10 µM | 360,000 tested, 0.17% active | AID 588499
# MazEF act – activators of E. coli MazEF toxin-antitoxin RNase | activation, % at 20 µM | 350,000 tested, 0.32% active | P0AE70 | FAM/BHQ RNA-DNA oligo cleavage fluorescence, 5 h; in the data active = activation above about 50%
# Target sequence (P0AE70 whole entry, looked up): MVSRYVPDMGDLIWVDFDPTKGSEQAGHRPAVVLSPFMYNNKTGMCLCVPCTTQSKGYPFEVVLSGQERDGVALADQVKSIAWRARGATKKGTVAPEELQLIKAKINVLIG
# Hits are given with their value; . = inactive; ? = inconclusive; / = no result given; + = active, no number. Shown are actives, neighbours in structure and some others; about 4% of the full set was active somewhere. Cut-off read from the data, not from the text of the source, unless noted: active = inhibition above about 30%; inconclusive = no clear call, values can overlap the other calls; inactive = below that.
SMILES,Anthrax LF prot,VHR inh abs,BoNT-F LC inh,Autofluor counter,BoNT A protease,MazEF act
O=[N+]([O-])c1ccc(Cl)c(CN2CCCCCC2)c1,.,.,.,.,.,.
C=CCSc1n[nH]c(-c2ccc(OCCC)cc2)n1,.,.,.,.,.,.
Cc1ccc(NC(=O)c2ccccc2)s1,.,.,.,24292,.,.
Cc1cccc(-c2nnc(NC(=O)c3ccc(Cl)cc3)o2)c1,.,.,.,16877,.,.
CCN(CC)S(=O)(=O)c1ccc(NC(=S)Nc2ccccc2)cc1,.,.,.,.,.,.
C=CCOC(=O)C1=C(C)OC(N)=C(C(=O)OCC)C12C(=O)N(CC(N)=O)c1ccccc12 (centres undefined),.,.,.,19254,?,.
Cc1cccc(OCC(=O)Nc2ccc(S(=O)(=O)Nc3onc(C)c3C)cc2)c1C,.,.,.,.,.,.
COc1ccc(NC(=O)NCc2ccccn2)cc1OC,.,.,.,19081,.,.
COc1ccc(CN(CC2CCCO2)S(=O)(=O)c2ccc(C(=O)O)cc2)cc1OC (centres undefined),.,.,.,23567,.,.
COc1cc(/C=N/NC(=O)c2cccnc2)ccc1OC(=O)c1cc(OC)c(OC)c(OC)c1,.,.,.,.,.,.
O=Cc1cn(Cc2ccc(F)cc2)c2ccccc12,.,.,.,.,.,.
Cn1c(CSCc2ccc(Cl)cc2)nnc1SCC(=O)Nc1nccs1,.,.,.,16354,.,.
Cc1nc(NC(=O)c2ccccc2)sc1-c1csc(NCCc2ccccc2)n1,.,.,.,25254,.,.
O=C(Cn1nc(C(=O)O)c2ccccc2c1=O)c1cc(F)ccc1F,.,.,.,.,.,.
Cc1ccc(-c2cc(C(=O)N3CCOCC3)c3ccccc3n2)cc1,.,.,.,.,.,.
O=C1CSC(=S)N1/N=C/C=C/c1ccccc1,.,.,.,.,43,.
Cc1ccc(C2c3c(C)nn(-c4ccc([N+](=O)[O-])cc4)c3N=C3C(=O)Nc4ccccc4N32)cc1 (centres undefined),/,.,/,/,/,/
c1ccn(-c2ccc(-c3ccn[nH]3)cc2)c1,.,.,.,.,.,+
CCCn1nnnc1-c1cc(Cl)cc(Cl)c1,.,.,.,.,.,.
Cc1oc(CSCCSCc2cc(C(=O)O)c(C)o2)cc1C(=O)O,.,.,?,.,.,.
CCc1c(C)nc(SCC(=O)Nc2c(C)n(C)n(-c3ccccc3)c2=O)[nH]c1=O,.,.,.,21804,.,.
Cc1[nH]c(C)c(S(=O)(=O)N2CCCCC2C)c1C(=O)N1CCCC1 (centres undefined),.,56,.,.,.,.
O=C(NCC(c1cccs1)N1CCOCC1)c1ccccc1NS(=O)(=O)c1cccc([N+](=O)[O-])c1 (centres undefined),.,55.6,.,.,.,.
Cc1ccccc1-n1c(=O)c(C#N)cc2c(=O)n3ccccc3nc21,.,.,.,21339,?,.
COc1ccccc1N1CCN(C(=O)CSc2nc3ccccc3[nH]2)CC1,.,.,.,.,.,.
SMILES,Anthrax LF prot,VHR inh abs,BoNT-F LC inh,Autofluor counter,BoNT A protease,MazEF act
CCCNc1c(N)c(=O)oc2ccccc12,.,.,.,.,.,.
C/C(CC(=O)Nc1cccc2c1CCCC2)=N\NC(=O)c1ccccc1N,.,.,.,24027,?,.
Cc1ccc(-c2nnc(SCC(=O)Nc3nc4c(s3)CCCC4)n2C)cc1,.,.,.,.,.,.
O=C1CNC(=S)N1CCc1ccc(Cl)cc1,.,.,?,.,.,.
COc1ccc(-n2c(C)nc3cc(C(=O)NCCN4CCOCC4)ccc32)cc1,.,.,.,23270,?,.
Cc1cc(NC(=O)CCC(=O)N(Cc2ccco2)C(C(=O)NC2CCCC2)c2ccccc2C)no1 (centres undefined),.,.,.,.,.,55
COc1ccc(NC(=O)CCCC(=O)c2ccccc2)c(OC)c1,.,.,.,.,.,.
CCc1cc2cc3c(cc2nc1SCC(=O)Nc1nccs1)OCO3,.,.,.,.,.,56
O=C(Nc1ccc2nn(-c3ccccc3)nc2c1)c1ccc2c(c1)OCCO2,.,.,.,.,.,.
Cc1cc(OCC(=O)NCc2ccc(S(N)(=O)=O)cc2)c2c3c(c(=O)oc2c1)CCC3,.,.,.,.,.,72
CCCCCn1c(=NC(C)=O)c(C#N)cc2c(=O)n3ccccc3nc21,.,.,.,23665,.,.
CCOc1ccc(NC(=O)CNC(=O)c2nn(-c3ccc(OC)cc3)c(=O)c3ccccc23)cc1,.,.,.,.,.,73
Cc1cccn2c(=O)c3cc(C(=O)NCC4CCCO4)c(=N)n(CC4CCCO4)c3nc12 (centres undefined),.,.,.,.,.,.
CC1=NC(=O)C(N=Nc2cccc(O)c2)N1c1ccccc1 (centres undefined),.,.,.,16879,.,.
COC(=O)c1ccc(C(=O)OC)c(NS(C)(=O)=O)c1,.,.,.,23033,.,.
CCCNC(=O)CCC(=O)Nc1ncc(-c2ccc(C)cc2)n1C,.,.,.,22139,?,.
O=C(NCc1ccco1)c1cc(-c2cccc(Cl)c2)on1,.,.,.,21505,.,.
COc1cc(OC)c(OC)cc1C=NCC1(c2ccccc2)CCCC1,.,.,.,.,.,.
COCCN(C(=O)COC(=O)c1c(C)nn(-c2ccccc2)c1C)c1c(N)n(Cc2ccccc2)c(=O)[nH]c1=O,.,/,.,.,.,.
CCSc1ncc(C#N)c(=O)[nH]1,.,.,.,.,.,.
O=[N+]([O-])c1ccc(N2CCCCCC2)c2nonc12,.,.,115.4,.,53.1,.
COc1cccc2c(O)c(-c3ccccc3)c(=O)[nH]c12,/,/,/,/,/,.
S=C(NCCc1ccccc1)N1Cc2cc(N3CCCCC3)ccc2-n2nncc2C1,.,/,70,32547,.,/
O=C(NCCN1CCOCC1)C1CCC(=O)N1Cc1ccccc1Cl (centres undefined),.,.,.,.,.,.
CCc1nnc(NC(=O)/C=C/c2ccco2)s1,.,.,44.1,.,.,.
Cc1noc(C)c1C(=O)Nc1c(F)cc(F)cc1Br,.,.,.,23289,.,.
CCN1C(=O)NC(=O)/C(=C\c2cn(CC(=O)N3CCCC3)c3ccccc23)C1=O,.,.,.,.,.,.
Cc1cc(OCC(=O)NCc2ccncc2)c2c3c(c(=O)oc2c1)CCC3,.,.,.,.,.,.
O=C(NCc1ccco1)c1cc(-c2ccc(Cl)cc2)on1,.,.,.,22771,.,.
COc1ccc2oc(C(=O)NCC3CCCO3)c(C)c2c1 (centres undefined),.,52,.,.,.,.
